PubChem BioAssay (NCATS)
Inconclusive results are not listed. Calls of active or inactive are those of the source. Calls come from the whole dose curve; as a rule, active = well fitted activation curve with a large enough effect; inconclusive = small, poorly fitted or top-dose-only effect; inactive = flat fitted curve, though single readings scatter.

assay: Primary redox qHTS assay for identification of artifact compounds. (AID 1845223); conditions: Amplex Red/HRP redox cycling with DTT, fluorescence; series mostly up to 53.8 µM; redox activity (% of DA3003): at the top concentration;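 note: 0% = DMSO and 100% = reference compound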
In short: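 Amplex Red (25 uM) and HRP (250 mU/mL) in HBSS, with compounds for 15 min, then 250 uM DTT for 30 min, room temperature, dark. Fluorescence 525/598 nm read; normalized to DMSO and 10 uM DA3003; Hill fit.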

| SMILES | redox activity (% of DA3003) |
| --- | --- |
| NC(=O)N1CCC(CC(=O)N2CCC(C3c4ncc(Br)cc4CCc4cc(Cl)cc(Br)c43)CC2)CC1 (stereo not given) | 3.67% (inactive) |
| C=C(C(=O)OC[C@H]1O[C@@H](OC(=O)/C=C/c2ccccc2)[C@H](O)[C@@H](O)[C@@H]1O)C(O)CO (stereo not given in full) | 17.6% [at 25.6 µM] (inactive) |
| CN(C)Cc1ccc(-c2cnn3c(-c4cccc(NC(=O)c5cccc(C(F)(F)F)c5)c4)ccnc23)cc1 | -2.31% (inactive) |
| OC1C=C2C3CN(Cc4cc5c(cc43)OCO5)C2CC1O (stereo not given) | -11.3% (inactive) |
| CN(C)[C@@H]1CCc2[nH]c3ccc(NC(=O)c4ccc(F)cc4)cc3c2C1 | -3.72% (inactive) |
| COCc1c(Cl)ccc2c1CC[C@H]2c1ncc[nH]1 | -0.367% (inactive) |
| CN1CCN(C2=Nc3ccccc3Nc3ccc(Cl)cc32)CC1 | 8.86% (inactive) |
| CC(C)C[C@@H](C(=O)N[C@@H](Cc1ccc(OCc2ccccc2)cc1)C(=O)NC(C)(C)C)N(C)Cc1ccc(C(C)(C)C)cc1 | -1.04% (inactive) |
| C=C1/C(=C/C=C2\CCC[C@]3(C)[C@@H]([C@H](C)/C=C/[C@@H](C)C(C)C)CC[C@@H]23)C[C@@H](O)C[C@@H]1O | 19.6% (inactive) |
| C/C=C(/C)C(=O)O[C@H]1C=C(CO)C(=O)[C@H](OC(=O)/C(C)=C/CO)[C@H]1C(C)C | 8.78% (inactive) |
| CC1(C(=O)Nc2ccc(F)nc2)CCCN1c1nc(Nc2cc(C3CC3)[nH]n2)c2cccn2n1 (stereo not given) | -5.89% (inactive) |
| O=C(Nc1ccc2[nH]nc(-c3ccncc3)c2c1)[C@@H]1CCN(CC(=O)N2CCN(c3ccc(-c4ncccn4)cc3)CC2)C1 | 13.9% (inactive) |
| COC(=O)C[C@H]1[C@]2(C)C3=C(C)[C@H](c4ccoc4)C[C@H]3O[C@@H]2[C@H](O)C2[C@](C)(C(=O)OC)C=CC(=O)[C@@]21C (stereo not given in full) | 18.5% [at 25.6 µM] (inactive) |
| Cc1[nH]c(/C=C2\C(=O)Nc3ccc(F)cc32)c(C)c1C(=O)NCCN1CCCC1 | 10% (inactive) |
| Cc1ccc(N2CCN(CCC3NC(=O)c4ccccc43)CC2)cc1C (stereo not given) | 8.85% (inactive) |
| COc1ccc(N(C(=O)Nc2c(C)cccc2C)c2cc(Nc3ccc(N4CCN(C)CC4)cc3)ncn2)c(OC)c1 | 18.3% (inactive) |
| O=C1Cc2c([nH]c3ccc(Br)cc23)-c2ncccc2N1 | 0.738% (inactive) |
| COc1ccc([C@H](Cc2ccncc2)c2ccccc2)cc1OC1CCCC1 | 10.3% (inactive) |

| SMILES | redox activity (% of DA3003) |
| --- | --- |
| Cc1cc(C)c(S(=O)(=O)n2cc(C)cc2C)c(C)c1 | -4.52% (inactive) |
| COC(=O)c1ccc2c(c1)nc(NC(=O)c1ccccc1)n2CCCc1ccccc1 | -6.17% (inactive) |
| C=C1CC[C@@H](O)[C@]2(C)CC[C@H]3C(=C)C(=O)O[C@@H]3[C@@H]12 | 7.2% (inactive) |
| COc1cc(CCO)ccc1O[C@@H]1O[C@H](CO)[C@@H](O)[C@H](O)[C@H]1O | -7.76% (inactive) |
| Cc1[nH]c2ccc(F)cc2c1-c1nc2c3cccnc3c3ncccc3c2[nH]1 | -5.36% (inactive) |
| O=C(NNc1nc2cc(F)ccc2n2cccc12)c1cnccn1 | -7.05% (inactive) |
| CO[C@H]1C[C@@H]2CC[C@@H](C)[C@@](O)(O2)C(=O)C(=O)N2CCCC[C@H]2C(=O)O[C@H]([C@@H](C)C[C@@H]2CC[C@@H](O)[C@H](OC)C2)CC(=O)[C@H](C)/C=C(\C)[C@@H](O)[C@@H](OC)C(=O)[C@H](C)C[C@H](C)/C=C/C=C/C=C/1C | 4.44% (inactive) |
| C=C1C(=O)OC2/C=C(\C)CC/C=C(\C=O)C(OC)C(OC(=O)C(C)CC)C12 (stereo not given) | 17.1% (inactive) |
| COc1cc2ncnc(Nc3ccc(F)c(Cl)c3)c2cc1O | -3.54% (inactive) |
| COc1cccc(NCCC2(c3ccccc3)CC(C)(C)OC(C)(C)C2)c1 | 0.126% (inactive) |
| O=S(=O)(Nc1ccccc1N1CCCCC1)c1ccc(Cl)s1 | -4.22% (inactive) |
| Cn1cc(C2=C(c3coc4ccccc34)C(=O)NC2=O)c2cc(Br)ccc21 | -11.1% (inactive) |
| C=C1C(=O)OC2C=C(C)CC/C=C(\CO)CC(O)C12 (stereo not given) | 9.49% (inactive) |
| CC1(C)SCCN(S(=O)(=O)c2ccc(Oc3ccncc3)cc2)[C@H]1C(=O)NO | 11.1% (inactive) |
| CC(=O)O[C@]1(C(C)=O)CC[C@H]2[C@@H]3CCC4=CC(=O)CCC4=C3[C@@H](c3ccc(N(C)C)cc3)C[C@@]21C | 13.6% (inactive) |
| Cc1cc(-c2cc(OC(=O)c3ccccc3)ccc2Cl)cc2nnc(Nc3ccc(OCCN4CCCC4)cc3)nc12 | -1.46% [at 25.6 µM] (inactive) |
| C[C@H]1CO[C@@H]2Cn3cc(C(=O)NCc4ccc(F)cc4F)c(=O)c(O)c3C(=O)N12 | -0.638% (inactive) |
